This note sets out measurements from PubChem BioAssay AID588742 (Southern Research Specialized Biocontainment Screening …, 2011).

Structures are written as SMILES. In all, about 1,800 compounds went through this assay and about 410 (23%) were called active. These entries were drawn from the full list. Results with a measured potency or affinity are listed apart. Unmarked numbers belong to inactive results. No rule for the calls is given here.

The nature of the assay: Vero cell cytotoxicity, cytotoxicity control for flavivirus capping enzyme inhibitors (AID 588742). To be noted: Vero cells viability, cytotoxicity counter-screen; series mostly up to 40 µM; viability: at the top concentration. Background: A counterscreen serves to expose hits that act by an unwanted route or on another target.
With `CCc1ccc(N(C(=O)c2csnn2)C(C(=O)NC(C)(C)CC)c2cccnc2)cc1` (configuration not stated), the “viability” value is 90.1%.
Next, `O=C1OC(c2ccccc2)/C(=C(/O)c2ccc(Cl)cc2)C1=O` (configuration not stated): 96%.
The same measure for `CC(C)c1noc2ncc(C(=O)c3cc(Cl)cc(Cl)c3O)cc12`: 94.7% [at 20 µM].
The same measure for `CCCCn1c(=O)nc2n(-c3ccccc3)c3ccccc3cc-2c1=O`: 96.6%.
Take `O=C1c2ccccc2C(=O)c2c(/C=C/N3CCCCC3)ccnc21`: the “viability” value was 87.5%.
Turning to `O=c1ccc2c(-c3ccccc3S(=O)(=O)O)c3ccc(O)c(O)c3oc-2c1O`, the “viability” value was 83.3%.
Next, `O=S(=O)(Nc1c(O)ccc2ccccc12)c1ccccc1`: 91.4%; `Cc1ccc(S(=O)(=O)NN2C(=O)/C(=C/c3ccc(C(=O)O)cc3)SC2=S)cc1`: 96.6%; `N#CC1=C(N)N(c2ccccc2)C2=C(C(=O)CCC2)C1c1ccsc1` (configuration not stated): 99.9%.
The same measure for `C=CCn1c(SCC(=O)c2ccccc2)nnc1-c1ccc2c(c1)OCO2`: 97.8%.
Next, `N#C/C(=C\c1cccs1)C(=O)c1ccccc1`: 102%.
Turning to `CC(=O)OCC1=C(C(=O)O)N2C(=O)C(NC(=O)CCn3nc(C(F)(F)F)c(Br)c3C3CC3)C2SC1` (configuration not stated), the “viability” value is 105%.
Next, `COc1ccc(N2CCN(C(=O)CCC(=O)N3Cc4ccccc4Oc4ncccc43)CC2)cc1`: 95%; `CN1C(C(=O)NCc2cccs2)=CC(c2ccc(F)cc2)=NS1(=O)=O`: 103%; `O=C(O)C(c1ccccc1)N1C(=O)/C(=C/c2cccs2)SC1=S` (configuration not stated): 104%.
The same measure for `Nc1ccc(S(=O)(=O)Nc2nccs2)cc1N=Nc1ccccc1[N+](=O)[O-]`: 88.8%.
The same measure for `CCOC(=O)c1cc(-c2ccco2)nc2c1c(C)nn2CCC#N`: 88.5%; for `COc1cc(C(C2C(=O)CC(C)(C)CC2=O)C2C(=O)CC(C)(C)CC2=O)ccc1O`: 102%; for `COc1cccc(/C=C2\SC(=S)N(NS(=O)(=O)c3ccccc3)C2=O)c1OC`: 81.7%.
Regarding `CN(C)c1ccc(C=Nc2ccc(N(C)C)cc2)cc1`, the “viability” value was 101%.
The same measure for `O=C1NC(=S)N/C1=C/C=C/c1ccccc1`: 93.6%.
`CCCC(C(=O)O)N1C(=O)/C(=C2\C(=O)N(C)c3ccccc32)SC1=S` (configuration not stated): the “viability” value is 97.8%.
Turning to `CCN1/C(=C2\C(=O)N(C)C(=S)N2C)C=Cc2cc(OC)ccc21`, the “viability” value was 91.1%.
Next, `O=C(O)CN1C(=O)/C(=C\c2cccc(OCc3ccc(Cl)cc3Cl)c2)SC1=S`: 87%; `O=C(CNC(=O)N1CC(=O)Nc2ccccc21)Nc1cccc(F)c1`: 98.9%; `O=C(O)c1[nH]c2ccccc2c1C(c1ccccc1)c1c(C(=O)O)[nH]c2ccccc12`: 99.6%.
The same measure for `O=C(O)c1ccc(NC2=C/C(=N/S(=O)(=O)c3cccs3)c3ccccc3C2=O)cc1`: 82.7%; for `O=C(O)c1ccc(Nc2nc3ccccc3nc2NS(=O)(=O)c2ccc(F)cc2)cc1`: 86.9%; for `Cc1ccc(/C=C2\S/C(=N/S(=O)(=O)c3cccs3)NC2=O)cc1`: 93.7%.
Regarding `CC(C)(C)c1ccc(S(=O)(=O)/N=C2\C=C(NS(=O)(=O)c3ccccc3)C(=O)c3ccccc32)cc1`, the “viability” value is 102% [at 20 µM].
Next, `Cc1ccc(S(=O)(=O)/N=C2\C=C(NS(=O)(=O)c3ccc(C)cc3)C(=O)c3ccccc32)cc1`: 101% [at 20 µM]; `O=C(O)c1ccc(NS(=O)(=O)c2ccc3c(c2)C(=O)c2cc(S(=O)(=O)Nc4ccc(C(=O)O)cc4)ccc2-3)cc1`: 105%; `Cc1ccc(N2C(N)=C(C#N)C(c3cccnc3)C3=C2CCCC3=O)cc1` (configuration not stated): 84.3%.
Next, `C=CCOc1cccc(C2C(C(=O)c3cc4ccccc4o3)=C(O)C(=O)N2c2cc(C)on2)c1` (configuration not stated): 85%.
As to `CCOc1ccc(NS(=O)(=O)c2ccc(Cl)c(N=Nc3c(O)[nH]c(=S)[nH]c3=O)c2)cc1Br`, the “viability” value was 94.2%.
The same measure for `C/C(=N\Nc1cccc(C(=O)O)c1)c1ccc2c(c1)Nc1ccccc1S2`: 91.2%; for `CC(N=Cc1cccc(O)c1O)c1ccccc1` (configuration not stated): 92%; for `CSc1ccc(C(c2c(C(=O)O)[nH]c3ccccc23)c2c(C(=O)O)[nH]c3ccccc23)cc1`: 103%.
The same measure for `CN(C(=S)Nc1ccc(SC(F)F)cc1)c1ccc(O)cc1`: 90.9%; for `CC(C)c1nc(SCC(=O)N2CCCC2)c2ccccc2n1`: 99.6%.
Next, `CC(=O)OCC1=C(C(=O)O)N2C(=O)C(NC(=O)c3ccc(COc4c(C)cccc4Cl)o3)C2SC1` (configuration not stated): 108%; `Cc1ccc([C@@H]2CC=C(C(=O)O)[C@H](c3ccc(Br)cc3)N2S(=O)(=O)c2ccc(C)cc2)cc1`: 100%.
In the case of `CC1=C/C(=C(/c2cc(C)c(O)c(Br)c2)c2ccccc2S(=O)(=O)O)C=C(Br)C1=O`, the “viability” value is 89.2%.
Next, `COc1cc(/C=C2\SC(=S)N(C(C(=O)O)c3ccccc3)C2=O)cc(OC)c1OC` (configuration not stated): 89.6%.
The same measure for `C[N+](C)(CCOc1ccccc1)Cc1ccccc1` (tested in a mixture with another compound): 102%.
Next, `O=C(CSc1nc2scc(-c3ccco3)c2c(=O)n1-c1ccccc1)NCC1CCCO1` (configuration not stated): 91%.
For the molecule `CC(C)(C)C1CCc2c(sc(NC(=O)C3CC=CCC3C(=O)O)c2C#N)C1` (configuration not stated), the “viability” value is 87.3%.
The same measure for `O=C(NC(NC(=S)Nc1ccccc1C(=O)O)C(Cl)(Cl)Cl)c1ccccc1` (configuration not stated): 102%; for `C=CCOc1ccc(C(c2c(C(=O)O)[nH]c3ccccc23)c2c(C(=O)O)[nH]c3ccccc23)cc1`: 94.7%.
Next, `COc1cccc(C=Nc2cc(C(C)C)c(O)cc2C)c1O`: 101%; `O=C(O)COc1ccccc1/C=N/NC(=O)c1cc(-c2ccc(Cl)cc2)nc2ccccc12`: 84.9%.
The same measure for `Cc1c(Cl)cccc1NS(=O)(=O)c1ccc2c(c1)C1C=CCC1C(c1ccc(C(=O)O)cc1)N2` (configuration not stated): 94.9%.
As for `CCOc1ccc(N(C)C(=O)CCc2nnc3ccc(N4CCCC4)nn23)cc1`, the “viability” value is 97.5%.
The same measure for `Cn1c(SCC(=O)N2CCCCC2)nc2cccnc21`: 101%.
The same measure for `O=C1NC2=C(C(=O)CCC2)C(c2ccccc2[N+](=O)[O-])N1` (configuration not stated): 111%.
The same measure for `Nc1sc2c(c1C(=O)NC1CC1)CCCC2`: 95.7%; for `O=C(CCCN1C(=O)/C(=C/c2ccco2)SC1=S)Nc1cccc(C(=O)O)c1`: 111%.
For `COc1ccc(N2CCC(CNC(=S)Nc3c(C)cccc3C)C2)cc1` (configuration not stated), the “viability” value was 90.4%.
Next, `CC(Cc1cccc(C(F)(F)F)c1)NCCOC(=O)c1ccccc1` (configuration not stated): 112%; `O=C(Cc1cnn(-c2ccccc2)c1)c1ccc(O)c(O)c1O`: 113%; `Cc1ccc(S(=O)(=O)ON2C(=O)c3ccccc3C2=O)c(C)c1`: 92.6%.
Next, `O=c1c(C(c2ccc(O)cc2)c2c(O)nc3n(c2=O)CCCS3)c(O)nc2n1CCCS2`: 94.3%.

As a reminder, the viability is a read-out of living cells in per cent, often relative to untreated cells.
